This is a sample that favours compounds with a hit; in the whole collection about 19% have one here.
HepG2 viability = qHTS for Inhibitors of TGF-b: Cytotox Counterscreen; HepG2 CAGA-GFP viability, ATP luminescence, 18 h; Potency, µM (highest dose often 46.1 µM), for the others: at the top dose activity change, negative = cytotoxicity, actives largely listed as cytotoxic; 410,000 compounds, 0.76% hits; also: potency is read from the fitted curve at half-maximal effect
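CellTiter-Glo luminescence gave cytotoxicity after 18 hours at 37 degrees C. The cells were HepG2 CAGA-GFP in 1% FBS DMEM, stimulated with 500 pg/mL TGF-beta after compound addition. %Activity was normalised to no-cell wells (complete cell-killing) and DMSO (no toxicity), and curves were fitted and classified.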
ASM inhibitor = Inhibitors of Secretory Acid Sphingomyelinase (S-ASM): qHTS; Sphingomyelin phosphodiesterase (Homo sapiens), P17405; placental ASM, HMU-PC fluorogenic substrate, 60 min; Potency, µM (highest dose often 57.5 µM), for inactives: top-dose activity change, negative = inhibition, actives largely listed as inhibitors; 340,000 compounds, 0.006% hits; AID 504937, 2011; also: potency is read from the fitted curve at half-maximal effect
Target sequence (P17405 47-631 limits assumed): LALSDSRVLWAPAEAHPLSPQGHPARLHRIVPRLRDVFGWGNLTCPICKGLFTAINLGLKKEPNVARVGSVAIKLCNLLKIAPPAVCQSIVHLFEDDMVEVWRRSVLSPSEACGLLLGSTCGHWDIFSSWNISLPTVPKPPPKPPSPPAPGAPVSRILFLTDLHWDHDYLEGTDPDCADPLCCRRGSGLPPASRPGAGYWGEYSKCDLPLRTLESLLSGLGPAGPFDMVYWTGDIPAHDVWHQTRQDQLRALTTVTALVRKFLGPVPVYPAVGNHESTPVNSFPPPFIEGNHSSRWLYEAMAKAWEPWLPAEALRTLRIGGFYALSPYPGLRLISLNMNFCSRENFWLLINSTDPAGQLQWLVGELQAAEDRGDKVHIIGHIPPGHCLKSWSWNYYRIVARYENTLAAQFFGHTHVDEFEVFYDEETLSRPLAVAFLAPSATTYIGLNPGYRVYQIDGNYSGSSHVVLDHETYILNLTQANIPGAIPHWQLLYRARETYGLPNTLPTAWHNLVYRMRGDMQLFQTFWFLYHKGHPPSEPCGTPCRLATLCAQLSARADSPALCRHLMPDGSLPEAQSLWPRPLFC
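HMU-PC0 cleavage (9 uM final) by human placental ASM, 60 min at 37 °C following 10 min compound exposure at RT; stopped at pH 10, fluorescence Ex 386/Em 447 nm.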
TDP1 cell noCPT = qHTS for Inhibitors of human tyrosyl-DNA phosphodiesterase 1 (TDP1): qHTS in cells in absence of CPT; DT40 Tdp1-/- hTDP1 cells, no CPT, ATP luminescence, 48 h; Potency, µM (series often up to 46.2 µM), for the others: at the top dose activity change, negative = growth inhibition, most hits filed as inhibitors; 420,000 compounds, 15% hits; AID 686978, 2013; also: potency is read from the fitted curve at half-maximal effect; % is scaled to controls: 0 for no effect and ±100 for the full control effect; nearly all actives have a fitted effect of over 55% in size
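Growth of hTDP1-complemented DT40 Tdp1-knockout cells is measured by ATP luminescence after at least 48 hr compound exposure at 37 °C, with DMSO substituting for the 20 nM CPT used in the parallel screen.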
TGFb inhibitor = qHTS for Inhibitors of TGF-b | AID 588855, 2011 | 410,000 compounds, 1.2% hits | HepG2 CAGA-GFP TGF-b/SMAD3 reporter, GFP fluorescence, 18 h; TGF-beta stimulated, 500 pg/mL final | Potency, µM (titrated, usually from 46.1 µM), without a hit: top-dose activity, negative = inhibition, most hits filed as inhibitors; also: potency is read from the fitted curve at half-maximal effect; % is scaled to controls: 0 for no effect and ±100 for the full control effect; nearly all actives have a fitted effect of over 65% in size
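HEPG2 CAGA-GFP reporter cells (1000/well, DMEM with 1% FBS) received compounds, then recombinant TGF-beta at 500 pg/mL final for 18 hours at 37 degrees C. Per-cell GFP summed per well was normalised to unstimulated and stimulated DMSO controls before curve fitting.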
TDP1 cell CPT = qHTS for Inhibitors of human tyrosyl-DNA phosphodiesterase 1 (TDP1): qHTS in cells in presence of CPT; chicken DT40 Tdp1-/-;hTDP1 cells + 20 nM CPT, ATP luminescence, 48 h; Potency, µM (doses to about 46.2 µM), for the others: at the highest dose activity change, negative = growth inhibition, actives largely listed as inhibitors; 420,000 compounds, 12% hits; also: potency is read from the fitted curve at half-maximal effect; % is scaled to controls: 0 for no effect and ±100 for the full control effect; nearly all actives have a fitted effect of over 55% in size
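Chicken DT40 Tdp1-/- cells stably complemented with human TDP1 were seeded at 400 cells/well in medium containing 20 nM camptothecin, exposed to pin-transferred compounds, and grown at 37 °C for at least 48 hr. Viability was read as ATP luminescence.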
IL-1B inflam inh = qHTS for Inhibitors of Inflammasome Signaling: IL-1-beta AlphaLISA Primary Screen; THP-1 LPS/ATP IL-1B secretion, AlphaLISA, 16 h; active compounds read low; activity change, % at 57.5 µM; 360,000 compounds, 4.7% hits; AID 743279, 2014; in the data active = activity change below about -50%; inconclusive = mostly about -30% to -49%; also: % is scaled to controls: 0 for no effect and ±100 for the full control effect
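THP-1 cells pretreated 1 hr with compounds (up to 57.5 uM final), then stimulated with LPS (250 ng/mL final) plus ATP (1.25 mM final); secreted IL-1B measured by AlphaLISA after 16 hr, decreased signal indicating inhibition.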
Numbers without * were called inactive; ! = not confirmed by another sample. Unless noted, calls follow the shape of the dose curve; as a rule, active = well fitted curve in the direction sought with a large enough effect; inconclusive = small, poorly fitted or top-dose-only effect, or another doubt; inactive = no such curve, though single readings can be large; an effect the other way counts as inactive or inconclusive.

For COC(=O)C1(CCSC)NC(c2ccc(O)cc2)C2C(=O)N(c3ccc(F)cc3)C(=O)C21 (stereo unspecified) the results were HepG2 viability 2%, ASM inhibitor 3%, TDP1 cell noCPT inconclusive, TGFb inhibitor 4%, TDP1 cell CPT -2% and IL-1B inflam inh 14.
CC(C)(C)n1ncc2c(=O)n(Cc3cccc(-c4cccs4)c3)cnc21 was read as HepG2 viability -17% and TGFb inhibitor inconclusive.
COCCN1CC(CNC(=O)c2cc(COc3ccccc3SC)on2)CC1=O (stereo unspecified) was read as HepG2 viability 2%, ASM inhibitor 3%, TDP1 cell noCPT inconclusive, TGFb inhibitor 5%, TDP1 cell CPT -2% and IL-1B inflam inh 11.
CNC(=O)C(=O)Nc1nc(C23CC4CC(CC(C4)C2)C3)cs1 was read as HepG2 viability -15%, ASM inhibitor 2%, TDP1 cell noCPT -24%, TGFb inhibitor -9%, TDP1 cell CPT -1% and IL-1B inflam inh -22.
`CC1(C)N=C(SCC(=O)Nc2ccc(Cl)cc2)C(c2ccccc2)=N1` gave HepG2 viability -35%, ASM inhibitor -10%, TDP1 cell noCPT inconclusive, TGFb inhibitor inconclusive, TDP1 cell CPT inconclusive and IL-1B inflam inh -87*.
CCOc1cc(CNc2ccc(N3CCCC3)cc2)cc(Cl)c1OC was read as HepG2 viability -31%, ASM inhibitor 50%, TDP1 cell noCPT 3.7µM*, TGFb inhibitor -3%, TDP1 cell CPT 2.9µM* and IL-1B inflam inh -99*.
`Nc1c(N(CCCO)C(=O)CCCN2C(=O)c3cccc4cccc(c34)C2=O)c(=O)[nH]c(=O)n1Cc1ccccc1` gave HepG2 viability 3%, ASM inhibitor 7%, TDP1 cell noCPT inconclusive, TGFb inhibitor -3%, TDP1 cell CPT 10µM* and IL-1B inflam inh 0.
`O=c1c2[nH]cnc2n(-c2cccc(F)c2)c(=O)n1Cc1ccccc1` gave HepG2 viability 11%, ASM inhibitor 2%, TDP1 cell noCPT 5%, TGFb inhibitor 5%, TDP1 cell CPT -12% and IL-1B inflam inh 0.
Cc1ccccc1-c1nc(CN2CCC(C(=O)NCCCN3CC(C)CC(C)C3)CC2)c(C)o1 (stereo unspecified) was read as HepG2 viability -31%, ASM inhibitor -3%, TDP1 cell noCPT inconclusive, TGFb inhibitor -18%, TDP1 cell CPT 23µM* and IL-1B inflam inh -6.
O=C(Nc1cccc(Cl)c1)Nc1nnc(CC2=CCCCC2)s1 was read as HepG2 viability -15%, ASM inhibitor -2%, TDP1 cell noCPT 18µM*, TGFb inhibitor -19%, TDP1 cell CPT 4.6µM* and IL-1B inflam inh 43.
`CNC(=S)N(Cc1ccc2c(c1)OCO2)C1CC(=O)N(c2ccc(F)cc2)C1=O` (stereo unspecified) gave HepG2 viability 23%, ASM inhibitor -9%, TDP1 cell noCPT 21µM*, TGFb inhibitor 8%, TDP1 cell CPT inconclusive and IL-1B inflam inh 25.
For CCCCNC(=O)C(=O)Nc1ccc2c(c1)N(S(=O)(=O)c1cccs1)CCC2 the results were HepG2 viability -31%, TDP1 cell noCPT 1.8µM*, TGFb inhibitor 7%, TDP1 cell CPT 2.6µM* and IL-1B inflam inh 35.
`COC(=O)CSc1nc(NCc2ccccc2)nc(N(C)C)n1` gave HepG2 viability 1%, ASM inhibitor -2%, TDP1 cell noCPT -16%, TGFb inhibitor 20%, TDP1 cell CPT -4% and IL-1B inflam inh 18.
`CCOC(=O)C1=C(COC(=O)[C@H](C)NS(=O)(=O)c2ccc(NC(C)=O)cc2)NC(=O)NC1C` (stereo partly specified) gave HepG2 viability 0%, ASM inhibitor 2%, TDP1 cell noCPT -12%, TGFb inhibitor 10%, TDP1 cell CPT 0% and IL-1B inflam inh -8.

From PubChem BioAssay
